# 3T3 cytotox – NIH 3T3 cell cytotoxicity | actives 4.3% (n = 94,000) | Potency, µM (doses to about 96.7 µM), for the others: at the highest dose activity change, negative = cytotoxicity, hits mostly inhibitors | NIH 3T3 viability, CellTiter-Glo ATP luminescence, 48-72 h | AID 1345082; note: nearly all actives have a fitted effect of over 55% in size
#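 NIH 3T3 cells at 400 cells/well received 23 nL of compound by pintool and were incubated 48 or 72 h at 37 °C. Viability was read as ATP-coupled CellTiter-Glo luminescence.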
# GPT2 inh – GPT2 alanine aminotransferase inhibition; actives 0.25% (n = 100,000); AID 1671188; Q8TD30; Potency, µM (highest dose often 57.7 µM), for inactives: top-dose activity change, negative = inhibition, most hits filed as inhibitors; Recombinant GPT2, coupled pyruvate oxidase/HRP Amplex Red fluorescence; note: nearly all actives have a fitted effect of over 60% in size
#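 Inhibition is scored from Amplex Red fluorescence generated when pyruvate oxidase and HRP act on pyruvate released by GPT2. Reactions contain 10ng/uL enzyme, 250uM a-KG and 2mM L-alanine and run 30 min at room temperature.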
# Luciferase inh – blocks purified firefly luciferase enzyme activity. purified P. pyralis luciferase, luminescence, biochemical. P08659. Potency, µM (top dose mostly 115 µM), usual class: inhibitors. AID 1347043. actives 2.5% (n = 76,000); note: nearly all actives have a fitted effect of over 65% in size
#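 Luminescence read by CCD imaging after purified firefly luciferase (10nM final) was added to substrate buffer holding 10uM D-luciferin and 10uM ATP, pH 7.5, pre-dosed with compound.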
# HEK293 tox – HEK 293 cell cytotoxicity; Potency, µM (top dose mostly 115 µM), without a hit: top-dose activity change, negative = cytotoxicity, most hits filed as inhibitors; HEK 293 viability, ATP luminescence (CellTiter-Glo), 48-72 h; actives 6.6% (n = 94,000); note: nearly all actives have a fitted effect of over 60% in size
#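 Read-out: CellTiter-Glo ATP luminescence. Cells: HEK 293, 250 cells/well. Exposure: 48 or 72 hr, 37 degree Celsius.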
# NPR1 antag – human Npr1 receptor antagonism; actives 1.6% (n = 76,000); HEK293 hNpr1 GloSensor cGMP, ANP-stimulated luminescence; P16066; Potency, µM (series often up to 46.3 µM), for inactives: at the top dose activity change, negative = inhibition, usual class: inhibitors; calls by dose curve; note: nearly all actives have a fitted effect of over 60% in size
# Target sequence (P16066 whole entry, looked up): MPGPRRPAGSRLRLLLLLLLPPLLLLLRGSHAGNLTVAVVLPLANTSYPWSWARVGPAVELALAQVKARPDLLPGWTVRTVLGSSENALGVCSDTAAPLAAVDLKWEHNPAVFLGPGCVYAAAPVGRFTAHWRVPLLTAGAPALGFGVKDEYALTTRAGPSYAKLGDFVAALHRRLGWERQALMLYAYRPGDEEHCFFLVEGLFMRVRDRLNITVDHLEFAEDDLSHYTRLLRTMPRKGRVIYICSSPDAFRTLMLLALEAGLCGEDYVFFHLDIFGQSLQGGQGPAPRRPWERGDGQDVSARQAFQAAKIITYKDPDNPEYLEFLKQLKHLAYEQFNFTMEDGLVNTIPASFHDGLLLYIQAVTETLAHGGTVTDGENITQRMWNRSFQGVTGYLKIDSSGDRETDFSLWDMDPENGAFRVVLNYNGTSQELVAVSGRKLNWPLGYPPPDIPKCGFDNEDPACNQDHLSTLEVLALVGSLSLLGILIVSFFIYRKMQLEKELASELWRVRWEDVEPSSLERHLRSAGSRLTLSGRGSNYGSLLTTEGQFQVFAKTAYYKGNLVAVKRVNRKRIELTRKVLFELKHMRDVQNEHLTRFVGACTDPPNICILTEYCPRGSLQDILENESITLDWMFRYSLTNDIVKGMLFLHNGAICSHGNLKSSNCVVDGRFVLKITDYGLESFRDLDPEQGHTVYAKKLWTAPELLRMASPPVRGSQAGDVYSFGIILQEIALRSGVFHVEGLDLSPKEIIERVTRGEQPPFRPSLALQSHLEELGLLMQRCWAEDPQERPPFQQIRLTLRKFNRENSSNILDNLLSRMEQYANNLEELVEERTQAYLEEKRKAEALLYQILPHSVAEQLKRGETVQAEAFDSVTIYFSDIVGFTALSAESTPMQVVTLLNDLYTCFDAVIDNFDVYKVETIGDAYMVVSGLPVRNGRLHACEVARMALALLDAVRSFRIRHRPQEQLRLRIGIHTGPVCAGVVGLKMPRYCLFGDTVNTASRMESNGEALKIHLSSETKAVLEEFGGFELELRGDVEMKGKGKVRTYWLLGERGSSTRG
#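 Compound pre-incubated 30 min at room temperature on GloSensor-loaded HEK293 cells stably carrying hNpr1 and the pGS-40F cGMP biosensor. Stimulation uses hNppA at 0.1 nM final; luminescence is taken at baseline and 20 min post-agonist.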
# The depositor's hits bear a star; i = inactive; ? = inconclusive; nt = no result given; [ ] = dose if it differs, or a comment. Rows were chosen to be rich in hits. Some 10% of all compounds tested hit in one or more screens of this group. Unless noted, calls come from the whole dose curve; as a rule, active = well fitted curve in the direction sought with a large enough effect; inconclusive = small, poorly fitted or top-dose-only effect, or another doubt; inactive = no such curve, though single readings can be large; an effect the other way counts as inactive or inconclusive. % is set by controls: 0 for no effect and ±100 for the full control effect; potency is the fitted concentration of half-maximal effect.
SMILES,3T3 cytotox,GPT2 inh,Luciferase inh,HEK293 tox,NPR1 antag
CC(C)(C)OC(=O)NCCCC(=O)N1CCN(c2cccc(C=O)c2)C(=O)C1,?,i,nt,?,nt
COc1cccc2c1OCC(CNC(=O)c1ccccc1N1CCCC1)C2 (stereo unspecified),1.6%,-0.1%,i,89.1µM*,3.2%
COC(=O)CCCNC(=O)C1c2ccccc2C(=O)N(c2ccccc2)C12CCCCC2 (stereo unspecified),?,1.1%,i,?,-15.9%
COc1ccc(C(=O)N2CCCC3(C2)NC(=O)N(Cc2ccc(C)cc2)C3=O)cc1 (stereo unspecified),-11.2%,i,i,-18.0%,3.8%
CC1=C[C@@H](CNc2ccccn2)[C@H](C(C)C)C[C@H]1Cc1nnc(-c2ccc(C)cc2)o1,39.8µM*,-18.3%[88.5 µM],i,35.5µM*,?
COc1ccc(Nc2ccnc(N3CCN(C(=O)c4ccc(C(F)(F)F)cc4)CC3)n2)cc1,?,0.4%,nt,35.5µM*,nt
C[C@H](C(=O)N1CCCC1)C1CC[C@@]2(C)Cc3sc(NC(=O)C4CC4)nc3[C@@H](C)[C@@H]2[C@H]1O (stereo partly specified),-13.7%,-5.7%,i,-18.9%,2.5%
CN1CCN(C(=O)c2ccc(N3CC4CC(C3)[C@H]3CCCC(=O)N3C4)nc2)CC1 (stereo partly specified),i,i,i,5.3%,-0.2%
COc1ccc(NC(=O)C2CCc3nnc(C4CCN([S+](C)(=O)[O-])CC4)n32)cc1 (stereo unspecified),i,i,nt,-8.3%,nt
FC(F)(F)c1ccc(-c2noc([C@@H]3Cc4nc[nH]c4CN3Cc3cc4ccccc4o3)n2)cc1,?,i,?,?,?
CCn1ccc(C(=O)N2CCC(N3CC(OCC4CC4)C34CCOCC4)CC2)n1 (stereo unspecified),i,i,i,i,4.0%
CCCCNC(=O)c1cccc2c1CCN2S(=O)(=O)c1ccc(C)cc1,?,1.5%,i,17.8µM*,?
CN1CCN([C@H]2CCN(C(=O)c3ccsc3)C[C@H]2CCCO)CC1,-3.4%,-3.6%,i,i,0.4%
CC1CCC2(CC1)NC(=O)N(CC(=O)N1CCc3ccccc31)C2=O (stereo unspecified),-2.4%,-7.8%,i,12.0%,6.4%
COc1ccc(Nc2ccnc(N3CCC(NC(=O)c4ccccc4OC)CC3)n2)cc1,?,i,nt,50.1µM*,nt
CN(C)c1ccc(CN2CCNc3cc(Nc4cccnc4)ncc3C2)cc1,?,i,63.1µM*,?,-8.9%[70.6 µM]
O=C(c1ccsc1)N1CCC(O)(c2ccccc2)[C@H](N2CCCC2)C1 (stereo partly specified),?,-4.3%,i,?,0.4%
Cc1noc2c(NC3CCC(O)CC3)cc(-c3cccnc3)nc12 (stereo unspecified),25.1µM*,-32.8%[88.5 µM],i,-17.6%[172 µM],8.0%[70.6 µM]
COc1ccc(C(=O)N2CCc3nc(-c4ccccc4)nc(-c4ccc(Cl)cc4)c3C2)cc1,?,-1.7%,nt,22.4µM*,nt
O=C1CO[C@H]2CCN(CCCc3ccccc3)CC[C@@H]2N1c1ccccc1,89.1µM*,-11.2%[88.5 µM],i,100µM*,-26.2%[70.6 µM]
O=[S+]1([O-])NCC2(CCN(Cc3ccsc3)C2)Nc2ccccc21 (stereo unspecified),-10.5%,-2.8%,i,-16.9%,16.4%
Cc1ccc(OCC(=O)N2CCOc3ccc(CN4CCc5ccccc5C4)cc3C2)cc1,39.8µM*,-10.0%,i,?,-23.7%
Cn1nccc1C(=O)N1CCCC(Cc2nc(C3CCOCC3)no2)C1 (stereo unspecified),-8.1%,1.3%,i,-2.6%,8.0%
COc1ccccc1C(=O)NCC12CCCC=C1NC(=O)CC2 (stereo unspecified),-27.1%,0.0%,nt,-18.1%,nt
CC(C)(C)c1ccc(-c2cc(C[C@H]3CNCC[C@H]3CC(=O)N3CCCCC3)no2)cc1,35.5µM*,i,i,?,4.1%[70.6 µM]
SMILES,3T3 cytotox,GPT2 inh,Luciferase inh,HEK293 tox,NPR1 antag
CN1CCCCCC(O)c2cc(C(=O)N3CCc4ccccc43)ccc21 (stereo unspecified),35.5µM*,?,?,?,?
O=C(c1cccc(Cl)c1)N1CCN(c2cc(-c3ccc(Cl)cc3)[nH]n2)CC1,35.5µM*,-0.4%,i,44.7µM*,?
C[C@H]1[C@@H]2[C@H]3OC(=O)[C@@H](C)[C@@H]3CC[C@@]2(C)CC[C@@H]1NC(=O)c1ccccn1,-21.9%[174 µM],-1.8%[88.5 µM],i,100µM*,-14.4%[70.6 µM]
CCOc1cc(C(=O)N2CCC[C@H]2c2nc(-c3ccc(OC)cc3)no2)cc(OCC)c1OCC,?,i,i,?,-17.3%
Clc1ccc(-c2noc([C@@H]3Cc4nc[nH]c4CN3CC3CCCCC3)n2)cc1,28.2µM*,3.6%[88.5 µM],i,50.1µM*,-15.4%[70.6 µM]
C[C@H](C(=O)N1Cc2ccccc2CC2(CCN(CC3CCNCC3)CC2)C1)c1ccccc1,14.1µM*,-1.4%,nt,?,nt
O=C(NCc1ccnc2[nH]ccc12)c1ccccc1Cl,-9.4%[138 µM],4.4%[88.5 µM],i,-14.0%[172 µM],5.2%[70.6 µM]
O=c1n(-c2ccc([N+](=O)[O-])cc2)nc2n1CCN(Cc1ccccc1)C2,?,i,i,28.2µM*,-22.5%
O=C(c1ccc(Cl)cc1)N1CC2(CCN(Cc3ccccn3)CC2)Cc2ccccc21,?,-1.8%,nt,?,nt
COc1ccc(S(=O)(=O)N2CCc3c(C(=O)NCCN(C)C)cccc32)cc1,?,3.1%,?,?,-17.4%
Cc1nc(C)c(CC(=O)N2CCOC(C(F)(F)F)C2)c(=O)[nH]1 (stereo unspecified),i,0.4%,i,i,3.8%
Cc1nn(-c2ccccc2)c2c1C(C1CC1)N(C1CN(C(=O)NC(C)(C)c3ccccc3)C1)C2=O (stereo unspecified),14.1µM*,nt,nt,?,nt
COc1ccc(CNC(=O)C[C@@H]2CCNC[C@@H]2Cc2cc(-c3ccccc3)on2)cc1OC,-22.4%,-4.0%,i,-8.8%,-1.8%
CN1CC2(CCCN(CC3CC3)C2)c2cc(C(=O)NCCOc3ccccc3)ccc21 (stereo unspecified),79.4µM*,-1.7%[88.5 µM],i,100µM*,-2.1%[70.6 µM]
O=C1CCN(CC(O)Cc2ccccc2)c2cc3c(cc2CN1Cc1ccccc1)OCO3 (stereo unspecified),?,nt,nt,39.8µM*,nt
Fc1ccc(Nc2cc3c(cn2)CN(Cc2ccncc2)CCN3)cc1Cl,20µM*,0.6%[88.5 µM],?,31.6µM*,17.8µM*
OC1(CN2CCN(C(c3ccccc3)c3ccccc3)CC2)CNCCOC1 (stereo unspecified),?,0.6%,i,?,0.7%

# Assay outcomes deposited in PubChem BioAssay by National Center for Advancing Translational Sciences (NCATS).
